Assay outcomes from PubChem.
The list is not random: actives were taken first. Their share in the collection is about 6.1%.
D1 potentiator – human D1 dopamine receptor positive modulation | AID 504651 | HEK293 TREx D1 cells, calcium flux, dopamine EC20 potentiation | 0.036% of 360,000 active | potentiation, % at 10 µM; in the data active = potentiation above about 30%
Target sequence (P21728 whole entry, looked up): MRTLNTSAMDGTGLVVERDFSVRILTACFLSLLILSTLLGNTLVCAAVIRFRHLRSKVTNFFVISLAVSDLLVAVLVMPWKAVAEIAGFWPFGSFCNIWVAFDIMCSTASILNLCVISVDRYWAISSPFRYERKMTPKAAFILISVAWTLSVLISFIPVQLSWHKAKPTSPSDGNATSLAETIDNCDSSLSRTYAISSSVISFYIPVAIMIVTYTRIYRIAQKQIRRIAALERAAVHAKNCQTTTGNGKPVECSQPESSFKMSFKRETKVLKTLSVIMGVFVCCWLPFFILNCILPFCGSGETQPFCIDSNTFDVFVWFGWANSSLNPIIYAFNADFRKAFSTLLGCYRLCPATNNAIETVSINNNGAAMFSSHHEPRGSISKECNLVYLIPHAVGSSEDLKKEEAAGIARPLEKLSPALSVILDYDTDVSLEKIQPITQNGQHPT
DRD3 agonist – D3 dopamine receptor (human) agonism | P35462 | D3R DiscoveRx beta-arrestin cells, luminescence, 90 min | max activation, % | 0.58% of 410,000 active; in the data active = max activation above about 30%
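Agonist-mode cell screen: cells plated at 1500/well and incubated overnight at 37 °C, then exposed to library compounds for 90 min at 37 °C. Detection reagent was added for 30–60 min at room temperature, and luminescence was read.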
D1 ag – agonists of human D1 dopamine receptor | P21728 | HEK293 T-REx D1 cells, calcium flux, agonist mode | activation, % at 2 µM | 1% of 360,000 active; in the data active = activation above about 30%
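Agonism was scored from calcium flux recorded over 180 s (1 read/s) after pintool compound addition, following a 10-cycle baseline. Cells were inducible force-coupled HEK293 TREx D1, plated overnight at 30 C and loaded with no-wash calcium dye.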
D3 antag – antagonists of human D3 dopamine receptor | D3R cells, DiscoveRx beta-arrestin luminescence, antagonist mode; active compounds read low | max response, negative = inhibition, % | 2.5% of 360,000 active | AID 652054; in the data active = max response below about -50%; inconclusive = no clear call, values can overlap the other calls
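Cells plated overnight at 1500 cells/well, then exposed to library compounds with dopamine controls for 90 minutes at 37 degrees C. DiscoveRx reagent added for 30–60 minutes at room temperature; luminescence read, quantitative HTS format.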
D1 antag – human D1 dopamine receptor antagonism; HEK293 TREx D1 cells, calcium flux, dopamine EC80; active compounds read low; AID 504652; 3.2% of 360,000 active; activity change, negative = inhibition, % at 10 µM; in the data active = activity change below about -30%
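After overnight tetracycline induction at 30 C, force-coupled D1 HEK293 cells took up a no-wash calcium dye at room temperature. Compounds were added and monitored 180 s, and the response to EC80 dopamine was then recorded.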
Each line names hits and unclear results; the compound was inactive in the other large screens; ! = repeats disagree.

Cn1ccc2c(-c3ccc(CO)cc3)cc3c(c21)C1CCC3C1 (stereo unspecified)	D3 antag -65 (no result: D1 potentiator, D1 ag, D1 antag)
O=C1COc2ccc(C(=O)COC(=O)c3ccccc3[N+](=O)[O-])cc2N1	none
O=C(NC(c1ccc2ccccc2n1)c1cccs1)C1CCN(Cc2cccc(C(F)(F)F)c2)CC1 (stereo unspecified)	D3 antag inconclusive (no result: D1 potentiator, D1 ag, D1 antag)
O=C(Oc1ccc2c(=O)c(Oc3ccc4ccccc4c3)coc2c1)c1cccnc1	D1 antag -36.7
O=C1CC(c2ccccc2)Cc2[nH]c(=O)c(-c3nc(-c4ccc(Cl)c(Cl)c4)cs3)cc21 (stereo unspecified)	none (no result: D3 antag)
CCc1nonc1NC(=O)c1oc2ccc(C)cc2c1C	none
O=C(CN1C(=O)C2(SCC(=O)N2c2ccccc2)c2ccccc21)Nc1ccccc1C(F)(F)F (stereo unspecified)	none (no result: D3 antag)
COc1ccc(NC(=O)CN(C)S(=O)(=O)c2ccc(C(=O)N3CCOCC3)s2)cc1	none (no result: D3 antag)
CC(=O)c1ccc(NC(=O)CN2CCN(CC(=O)Nc3ccc(C(C)=O)cc3)CC2)cc1	none
CSc1ncccc1C(=O)OCC(=O)c1cc(C)n(CC2CCCO2)c1C (stereo unspecified)	D1 antag -34
COc1ccc(C(=O)/C=C/c2ccc(O)cc2)c(O)c1CC=C(C)C	D3 antag -67.0
COc1ccc(CCn2c(-c3ccccc3)nc3c(c(=O)c4ccccc4n3C)c2=O)cc1	none (no result: DRD3 agonist, D3 antag)
CCC1OC(=O)C[C@@H](O)[C@H](C)[C@@H](O[C@@H]2O[C@H](C)C[C@H](N(C)C)[C@H]2O)[C@@H](CC=O)C[C@@H](C)C(=O)/C=C/[C@]2(C)OC2C1C (stereo partly specified)	none (no result: D1 potentiator, D1 ag, D3 antag, D1 antag)
CN(C)/C=C(/C(=O)c1ccc(Cl)cc1)n1cncn1	D1 antag -33.0
CN1C(C(=O)NC(C)(C)C)=CC(c2ccc3c(c2)OCO3)=NS1(=O)=O	none (no result: D3 antag)
Cc1ccc(S(=O)(=O)C=CS(=O)(=O)c2ccc(C)cc2)cc1	D3 antag -99.4 (no result: D1 potentiator, D1 ag, D1 antag)
CC(C)C[C@H]1COc2cc(N3CCN(Cc4ccccc4F)CC3)ccc2S(=O)(=O)N1	D3 antag -66.4 (no result: D1 potentiator, D1 ag, D1 antag)
O=C(c1ccccc1)c1ccc(OCC(O)CNCc2ccc(Cl)cc2)cc1 (stereo unspecified)	D1 ag 75
NNC(=O)c1cc2ccccc2[nH]1	D3 antag -52.0
Cc1ccc(NC(=O)CCCn2c(=O)c3cccn3c3cccnc32)cc1C	none (no result: D3 antag)
CC1(C)CC(=O)C2=C(C1)OC(/N=C/N1CCOCC1)=C(C#N)C2c1ccccc1 (stereo unspecified)	none
COc1cc2c(cc1OC)C1Cc3ccc(OC)c(OC)c3CN1CC2 (stereo unspecified)	D3 antag inconclusive, D1 antag -74
Cc1ccccc1CNS(=O)(=O)c1ccc2c(c1)OCCO2	D1 antag -32.4
O=c1c2cc(N3CCOCC3)ccc2[nH]c(=S)n1CCCN1CCCCCC1	D3 antag inconclusive
CCc1nnc(NS(=O)(=O)c2ccc(NC(=S)NC(=O)c3ccc(OC)c(OC)c3)cc2)s1	none
OC(COCc1cccs1)CN1CCN(c2cccc(C(F)(F)F)c2)CC1 (stereo unspecified)	D3 antag -55
CC1(C)Oc2ccc3ccc(=O)oc3c2/C(=C/NCCN/C=C2\C(=O)C(C)(C)Oc3ccc4ccc(=O)oc4c32)C1=O	none (no result: DRD3 agonist, D3 antag)
COc1cccc(C(=O)Nc2ccc3c(c2)CCCN3C(=O)c2cccs2)c1OC	none
CCN(CC)c1ccc(/C=c2\sc3nc4ccccc4n3c2=O)c(O)c1	D1 ag 179.2, D1 antag -38.3
N=C1C(c2nc3ccccc3[nH]2)=C(O)CN1C1CCCCC1	none
c1ccc2c(c1)OCCOCCOCCOCCOc1ccccc1OCCOCCOCCO2	D1 antag -32
Cc1ccc(OCC(O)CN2CCN(c3ccc(C)cc3)CC2)cc1 (stereo unspecified)	D3 antag -87.9
CCC(O)c1nc2ccccc2n1Cc1cc(C)ccc1C (stereo unspecified)	none (no result: D3 antag)
COc1ccccc1OCCn1c(COc2cc(C)ccc2C)nc2ccccc21	none (no result: D3 antag)
CC1CCCCN1CCNC(=O)Cn1nc(-c2ccccc2)ccc1=O (stereo unspecified)	D3 antag -98.0
COc1ccc(CCNc2nc3c(c(=O)n(C)c(=O)n3C)n2Cc2ccc(F)cc2)cc1OC	none (no result: D3 antag)
c1ccc(-c2cc(-c3nn4c(-c5ccco5)nnc4s3)c3ccccc3n2)cc1	none
CCCc1nc(SCC(=O)Nc2ccc(N3CCOCC3)cc2)c2ccccc2n1	D1 antag -35.6
CC(=O)Nc1ccc(S(=O)(=O)N2CCN(Cc3cccs3)CC2)cc1	D1 antag -39.4
CC(C)[C@H](NC(=O)NC1CCN(Cc2ccccc2)CC1)C(=O)O	none
COc1cc(Cl)ccc1OCc1cc(C(=O)N2CCN(C)C(=O)[C@@H]2C)no1	none (no result: D1 potentiator, D1 ag, D1 antag)
COc1cccc(NC(=O)c2sc(-n3nc(C)c(Cc4ccccc4Cl)c3C)nc2C)c1	none (no result: D3 antag)
O=[N+]([O-])c1ccc(Cl)c(/C=N/n2c(COc3ccccc3)n[nH]c2=S)c1	D3 antag -58.1
OC(COc1ccc(Cl)cc1)CN1CCC(Cc2ccccc2)CC1 (stereo unspecified)	D3 antag -75.8
CC(C)(C)OC(=O)N1CCC(NC(=O)c2nc[nH]c2C(=O)NCC(=O)OCc2ccccc2)CC1	DRD3 agonist 69
Cc1cccc(-n2c(SCC(=O)Nc3ccccc3C)nc3c(oc4ccccc43)c2=O)c1	none (no result: D3 antag)
COC(=O)c1ccc(NC(=O)COC(=O)CCC2CCCC2)cc1	D1 antag -41 (no result: D1 potentiator)
COc1ccc(CNC(=O)CCC2N=C3c4ccccc4N=C(SCC(=O)NCCc4ccc(OC)c(OC)c4)N3C2=O)cc1 (stereo unspecified)	none (no result: D3 antag)
COc1ccc(-c2cn3nc(SCC(=O)Nc4cccc(C)c4C)ccc3n2)cc1	none (no result: D3 antag)
CCOc1cc(/C=C2\N=C(SC(C)C(N)=O)N(c3ccc(OC(F)F)cc3)C2=O)ccc1O (stereo unspecified)	D1 ag 47, D3 antag -57
Cc1cn2c(=O)c(S(=O)(=O)Nc3ccc(OC(F)(F)F)cc3)c(C)nc2s1	none (no result: D3 antag)
N#Cc1c(-c2ccccc2)ccn(Cc2ccccc2Cl)c1=O	D3 antag -50.7
CC(C)c1ccc(S(=O)(=O)Nc2cc3c(cc2NCc2ccccc2)n(C)c(=O)n3C)cc1	none (no result: D3 antag)
CCCCCCCOC(=O)c1ccc(OC(=O)c2cccnc2)cc1	none
NC(=O)C(c1ccccc1)C1CCCCC1 (stereo unspecified)	none
COc1ccc(-c2noc(COc3cc(C)c(Br)c(C)c3)n2)cc1OC	none (no result: D3 antag)
CC(C)CCN1CCN(Cc2cccc(-n3cccn3)c2)CC1CCO (stereo unspecified)	none
Cc1cc(=O)oc2cc(OC(=O)c3cncc(Br)c3)ccc12	D1 antag -45
CCCN1CCN(CCCNC(=O)CN2C(=O)C(CC)Oc3ccccc32)CC1 (stereo unspecified)	none
CCCc1ccc(OCC(O)CN2CCN(c3ccccc3)CC2)cc1 (stereo unspecified)	DRD3 agonist 68, D3 antag inconclusive
Nc1ncnc2c1ncn2[C@@H]1O[C@H](CCC(=O)NCc2ccccc2)[C@@H](O)[C@H]1O	D3 antag -93 (no result: D1 potentiator, D1 ag, D1 antag)
N#CC1=C(N)C(C#N)(C#N)C(c2cccnc2)C2CN(C(=O)OCc3ccccc3)CC=C12 (stereo unspecified)	D3 antag -74
